The values below come from PubChem BioAssay.

Assay [1] in a line: antimalarial activity against Dd2 strain (AID 2302;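 active means growth inhibition above 50% at the single 2 µM test dose, taken to imply half-maximal potency below 2 µM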;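 further: 0% = DMSO untreated growth and 100% = chloroquine plus artemisinin killed control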). The following applies: P. falciparum Dd2 in RBCs, LDH growth readout, 72 h; at 2 µM; active compounds read high.
Assay [2] is described as follows: human hepatoma cell viability loss – ATP luminescence, cytotoxicity control for P. falciparum antimalarial project, primary screen (AID 2303;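 active means inhibition above 50%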;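 further: 0% = DMSO wells and 100% = digitonin-killed cells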). The following applies: HepG2 viability, 24-48 h, at 10 µM, active compounds read high.
The target of assay [3] is L-lactate dehydrogenase (Plasmodium falciparum (isolate CDC / Honduras)) (UniProt Q27743). Description: PfLDH activity inhibition – cell lysate, 3D7 strain, counter-screen for P. falciparum growth inhibition project (AID 2304).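 Further: 0% = vehicle and 100% = reference inhibitor.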 Particulars: P. falciparum 3D7 crude extract, LDH APAD/NBT absorbance; at 2 µM; active compounds read high.
Assay [4] in a line: inhibition of 3D7 malaria parasite growth – strain 3D7 (AID 2306).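 Further: 0% = DMSO wells and 100% = chloroquine plus artemisinin control wells.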 The following applies: P. falciparum 3D7 erythrocytic growth, LDH absorbance, 72 h; at 2 µM; active compounds read high.
For assay [5], the target named is Calcium-dependent protein kinase 1 (Plasmodium falciparum (isolate 3D7)) (UniProt P62344). In words: PfCDPK1 kinase inhibitors, biochemical, TCAMS library (AID 1159585; cut-off not given, nearly all actives have IC50 up to about 0.98 µM;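 further: inhibitors leave more ATP so luminescence rises with inhibition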). The following applies: recombinant PfCDPK1, Kinase-Glo ATP depletion luminescence. (In Kinase-Glo more light means more ATP remaining.)
Assay [6] concerns the target Plasmodium falciparum protein kinase 6 (PK6, PF3D7_1337100) (UniProt Q8IDW1). Description: PfPK6 kinase inhibitors, biochemical, TCAMS library (AID 1159586). The following applies: recombinant PfPK6, Kinase-Glo ATP depletion luminescence.
For assay [7], the target named is Protein kinase 7 (PK7), Plasmodium falciparum 3D7 (PF3D7_0213400) (UniProt Q7YTF7). Description: inhibition of Plasmodium PK7 catalytic activity – biochemical, TCAMS antimalarial set, Kinase-Glo luminescence (AID 1159587). Particulars: recombinant PfPK7, Kinase-Glo ATP depletion luminescence.
Assay [8] addresses Calcium-dependent protein kinase 4 (Plasmodium falciparum (isolate 3D7)) (UniProt Q8IBS5). In words: PfCDPK4 kinase inhibitors, biochemical, TCAMS library (AID 1159588; cut-off not given, nearly all actives have IC50 up to about 0.91 µM). Particulars: recombinant PfCDPK4, Kinase-Glo ATP depletion luminescence.

The structures appear in SMILES notation. Unmarked numbers belong to inactive results. For some of these results: Entries with a potency or affinity are not part of this list. Calls of active or inactive are those of the source. Unless noted, how the calls were made is not given here.

Sequence of Calcium-dependent protein kinase 1 (Plasmodium falciparum (isolate 3D7)) (P62344 whole entry, looked up): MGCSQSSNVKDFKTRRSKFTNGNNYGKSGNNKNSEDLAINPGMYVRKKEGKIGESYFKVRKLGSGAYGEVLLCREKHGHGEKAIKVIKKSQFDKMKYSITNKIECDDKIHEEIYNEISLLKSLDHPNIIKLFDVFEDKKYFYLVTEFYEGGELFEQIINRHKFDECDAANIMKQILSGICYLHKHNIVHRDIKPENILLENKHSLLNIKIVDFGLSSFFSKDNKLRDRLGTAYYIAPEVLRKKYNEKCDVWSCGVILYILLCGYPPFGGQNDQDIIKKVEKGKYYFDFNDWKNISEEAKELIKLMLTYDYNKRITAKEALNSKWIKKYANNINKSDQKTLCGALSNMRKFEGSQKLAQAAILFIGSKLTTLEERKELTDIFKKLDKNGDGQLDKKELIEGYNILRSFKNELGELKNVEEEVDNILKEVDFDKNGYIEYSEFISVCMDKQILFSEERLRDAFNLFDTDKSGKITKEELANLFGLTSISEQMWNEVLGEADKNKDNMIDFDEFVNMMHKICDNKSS
Sequence of Plasmodium falciparum protein kinase 6 (PK6, PF3D7_1337100) (Q8IDW1 1-305): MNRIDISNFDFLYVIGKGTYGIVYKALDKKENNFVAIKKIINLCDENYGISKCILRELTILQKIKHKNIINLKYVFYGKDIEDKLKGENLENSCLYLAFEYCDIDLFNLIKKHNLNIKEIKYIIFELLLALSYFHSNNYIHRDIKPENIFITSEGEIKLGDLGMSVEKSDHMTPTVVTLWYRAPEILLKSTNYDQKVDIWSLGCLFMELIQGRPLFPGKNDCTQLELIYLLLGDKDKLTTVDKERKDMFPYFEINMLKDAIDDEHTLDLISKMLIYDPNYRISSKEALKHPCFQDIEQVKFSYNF
Sequence of L-lactate dehydrogenase (Plasmodium falciparum (isolate CDC / Honduras)) (Q27743 whole entry, looked up): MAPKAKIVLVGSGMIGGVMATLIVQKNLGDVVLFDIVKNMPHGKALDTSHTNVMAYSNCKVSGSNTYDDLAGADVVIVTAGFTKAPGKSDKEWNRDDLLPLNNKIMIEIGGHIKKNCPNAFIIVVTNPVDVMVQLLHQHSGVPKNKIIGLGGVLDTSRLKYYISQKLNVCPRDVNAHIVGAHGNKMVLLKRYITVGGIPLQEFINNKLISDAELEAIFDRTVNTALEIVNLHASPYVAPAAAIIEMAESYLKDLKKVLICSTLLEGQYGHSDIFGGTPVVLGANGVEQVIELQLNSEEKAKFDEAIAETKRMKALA
Sequence of Calcium-dependent protein kinase 4 (Plasmodium falciparum (isolate 3D7)) (Q8IBS5 whole entry, looked up): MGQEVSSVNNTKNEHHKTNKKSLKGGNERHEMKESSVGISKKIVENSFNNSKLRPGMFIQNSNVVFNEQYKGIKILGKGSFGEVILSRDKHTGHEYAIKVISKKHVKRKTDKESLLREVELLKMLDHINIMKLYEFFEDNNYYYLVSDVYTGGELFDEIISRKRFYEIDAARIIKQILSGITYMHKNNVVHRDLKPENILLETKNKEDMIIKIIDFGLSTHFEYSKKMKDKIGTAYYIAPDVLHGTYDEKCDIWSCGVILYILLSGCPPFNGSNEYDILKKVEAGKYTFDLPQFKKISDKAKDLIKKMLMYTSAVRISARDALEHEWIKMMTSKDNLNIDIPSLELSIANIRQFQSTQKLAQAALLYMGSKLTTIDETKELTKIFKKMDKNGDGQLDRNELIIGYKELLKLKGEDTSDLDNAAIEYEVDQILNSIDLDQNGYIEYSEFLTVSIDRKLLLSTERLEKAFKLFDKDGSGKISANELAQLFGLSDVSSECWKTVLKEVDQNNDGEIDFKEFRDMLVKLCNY
Sequence of Protein kinase 7 (PK7), Plasmodium falciparum 3D7 (PF3D7_0213400) (Q7YTF7 1-343): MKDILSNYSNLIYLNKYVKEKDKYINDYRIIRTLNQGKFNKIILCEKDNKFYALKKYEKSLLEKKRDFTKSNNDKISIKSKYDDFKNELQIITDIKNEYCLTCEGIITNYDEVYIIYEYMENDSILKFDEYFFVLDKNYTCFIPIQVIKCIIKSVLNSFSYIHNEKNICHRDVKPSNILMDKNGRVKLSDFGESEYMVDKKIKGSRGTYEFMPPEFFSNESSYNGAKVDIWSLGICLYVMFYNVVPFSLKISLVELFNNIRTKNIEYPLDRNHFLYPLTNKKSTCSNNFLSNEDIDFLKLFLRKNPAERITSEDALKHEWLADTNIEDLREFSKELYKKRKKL

Consider `Cn1cc(C2CCN(CCCCNC(=O)c3ccc(-c4ccc(C(F)(F)F)cc4)c(CO)c3)CC2)c2ccccc21`, for which the growth inhibition in assay [1] was 16%; in assay [4], 88% (active). Also, the inhibition (in general, the drop in the measured response relative to a control, in per cent) in assay [2] was 67% (active); in assay [3], -1%. Besides, the outcome in assay [5], in assay [6], in assay [7] and in assay [8] was inactive.

Consider `C=CC[C@H](NC(=O)c1ccc(NS(=O)(=O)c2ccc3nc(N)[nH]c(=O)c3c2)cc1)C(=O)OCCCC`, for which the growth inhibition in assay [1] is 2%; in assay [4], 97% (active). For the same compound, the inhibition in assay [2] is 61% (active); in assay [3], 1%. The result in assay [5], in assay [6], in assay [7] and in assay [8] was inactive.

For the compound `CCCCCCN=C(N)c1ccc(OCCCCCOc2ccc(C(N)=NCCCCCC)cc2)cc1`, the values for the growth inhibition in assay [1] and in assay [4] were 98% (active) and 97% (active), respectively. Further, the inhibition in assay [2] was 55% (active); in assay [3], -8%. The outcome in assay [5], in assay [6], in assay [7] and in assay [8] was inactive.

Take `Cn1nc(-c2ccc(NC(=O)Nc3cc(C(F)(F)F)ccc3F)cc2)c2cnc(NCCc3cnc[nH]3)nc21`: the growth inhibition in assay [1] was 56% (active); in assay [4], 99% (active). Moreover, the inhibition in assay [2] is 15%; in assay [3], -3%. In addition, the result in assay [5], in assay [6], in assay [7] and in assay [8] was inactive.

As for `COc1ccc(NC(=O)c2cccc(Br)c2)cc1N1CCN(CCCCCCCN2CCN(c3cc(NC(=O)c4cccc(Br)c4)ccc3OC)CC2)CC1`, the growth inhibition was 93% (active) in assay [1] and 99% (active) in assay [4]. Further, the inhibition was 97% (active) in assay [2] and 0% in assay [3]. For the same compound, the result in assay [5], in assay [6], in assay [7] and in assay [8] was inactive.

On to `Cc1ccccc1C1CCN(C2CCC(NC(=O)/C=C/c3ccc4c(c3)OC(F)(F)O4)CC2)CC1` (stereo not given), for which the growth inhibition in assay [1] was 39%; in assay [4] it was 100% (active). In addition, the results for the inhibition in assay [2] and in assay [3] were 75% (active) and 2%, respectively. The result in assay [5], in assay [6], in assay [7] and in assay [8] was inactive.

Take `CC(=O)N(C)/N=C/[C@H](CCc1ccccc1)NC(=O)[C@H](CC(C)C)NC(=O)c1cccc(OCCN2CCOCC2)c1`: the growth inhibition in assay [1] is 65% (active); in assay [4] it was 89% (active). The inhibition in assay [2] and in assay [3] was 5% each time. The result in assay [5], in assay [6], in assay [7] and in assay [8] was inactive.

Take `Cc1cc(NC(=O)NCCN2CCC(NC(=O)c3cccc(Br)c3)C2)c2ccccc2n1` (stereo not given): the growth inhibition in assay [1] is 60% (active); in assay [4], 100% (active). Moreover, the inhibition in assay [2] was -2%; in assay [3], -1%. Besides, the result in assay [5], in assay [6], in assay [7] and in assay [8] was inactive.

Consider `CS(=O)(=O)CCNCc1cccc(-c2cc3nccc(Nc4ccc(Oc5ccccc5)cc4)c3cc2Cl)c1`, for which the growth inhibition is 82% (active) in assay [1] and 100% (active) in assay [4]. The results for the inhibition in assay [2] and in assay [3] were 2% and -3%, respectively. Further, the outcome in assay [5], in assay [6], in assay [7] and in assay [8] was inactive.

For the compound `NC1CCCN(Cc2cccc(-c3cccc(-c4nc5ccccc5[nH]4)c3)c2)C1` (stereo not given), the growth inhibition was 61% (active) in assay [1] and 101% (active) in assay [4]. In addition, the inhibition in assay [2] is 24%; in assay [3] it was -5%. Also, the result in assay [5], in assay [6], in assay [7] and in assay [8] was inactive.

With `CCNc1cc(-c2cccc(OC)c2)nc(Nc2ccc(F)cc2)n1`, the values for the growth inhibition in assay [1] and in assay [4] were 23% and 87% (active), respectively. The inhibition was 11% in assay [2] and 3% in assay [3]. The result in assay [5], in assay [6], in assay [7] and in assay [8] was inactive.

Take `Nc1cc(-c2ccc3ccccc3c2)nc2ccccc12`: the growth inhibition is 52% (active) in assay [1] and 99% (active) in assay [4]. Also, the inhibition in assay [2] is 19%; in assay [3] it was -2%. The result in assay [5], in assay [6], in assay [7] and in assay [8] was inactive.

Take `CN1CCC(Oc2ccc(CN3CC[C@H](NC(=O)c4ccc(F)c(F)c4)C3)c3ccccc23)C1` (stereo not given in full): the growth inhibition in assay [1] was 27%; in assay [4], 91% (active). Also, the inhibition was 20% in assay [2] and 2% in assay [3]. In addition, the outcome in assay [5], in assay [6], in assay [7] and in assay [8] was inactive.

For the compound `CCCN1CC[C@@H](CCCc2ccnc3ccc(O)cc23)[C@@H](CC)C1`, the values for the growth inhibition in assay [1] and in assay [4] were 14% and 93% (active), respectively. The inhibition is 10% in assay [2] and -2% in assay [3]. Moreover, the result in assay [5], in assay [6], in assay [7] and in assay [8] was inactive.

Regarding `CCNc1cc(C(=O)N[C@@H](Cc2ccccc2)[C@H](O)CN[C@@H]2CCc3ccccc32)cc(N2CCCC2=O)c1`, the values for the growth inhibition in assay [1] and in assay [4] were 93% (active) and 92% (active), respectively. The figures for the inhibition in assay [2] and in assay [3] were -5% and 6%, respectively. Besides, the result in assay [5], in assay [6], in assay [7] and in assay [8] was inactive.

With `O=C(NC1CCN(Cc2ccc3c(c2)OCCO3)CC1)c1ccc(-c2cccc(Cl)c2)s1`, the growth inhibition in assay [1] is 9%; in assay [4], 93% (active). For the same compound, the inhibition in assay [2] is 46%; in assay [3], -5%. Besides, the outcome in assay [5], in assay [6], in assay [7] and in assay [8] was inactive.

With `Cc1nc2ccc3ccc(CNc4ccc(C(=O)N[C@@H](CCC(=O)O)C(=O)O)cc4)cc3c2c(=O)[nH]1`, the results for the growth inhibition in assay [1] and in assay [4] were 95% (active) and 89% (active), respectively. Also, the values for the inhibition in assay [2] and in assay [3] were 32% and 0%, respectively. Further, the result in assay [5], in assay [6], in assay [7] and in assay [8] was inactive.

Consider `O=C(/C=C/c1ccc(Cl)c(Cl)c1)NCCCCCN1CCC(C(=O)Nc2cccc(Cl)c2)CC1`, for which the growth inhibition in assay [1] was -2%; in assay [4], 100% (active). Moreover, the inhibition was 48% in assay [2] and -3% in assay [3]. In addition, the result in assay [5], in assay [6], in assay [7] and in assay [8] was inactive.

Turning to `O=C(Cc1ccc(NC(=O)c2ccc(O)c(-c3cccc([N+](=O)[O-])c3)c2)cc1)NCCN1CCCCC1`, the growth inhibition was 3% in assay [1] and 89% (active) in assay [4]. Besides, the inhibition in assay [2] and in assay [3] was 4% throughout. Further, the result in assay [5], in assay [6], in assay [7] and in assay [8] was inactive.

Take `O=C(Nc1ccc(CC(=O)N2CCc3cc(Cl)c(N4CCN(C/C=C/c5ccccc5)CC4)cc32)cc1)Nc1cccc([N+](=O)[O-])c1`: the figures for the growth inhibition in assay [1] and in assay [4] were 27% and 95% (active), respectively. The inhibition is -8% in assay [2] and -5% in assay [3]. The outcome in assay [5], in assay [6], in assay [7] and in assay [8] was inactive.
